PINK1 expr mod = changes PINK1 expression; PINK1 immunofluorescence, high-content cytometry, 24 h; Potency, µM (top dose mostly 76.6 µM), for the others: at the highest dose activation (PINK1 increase), hits mostly activators; 410,000 compounds, 0.2% hits; active = well fitted activation curve with a large enough effect; inconclusive = small, poorly fitted or top-dose-only effect; cell line not stated here; also: potency is read from the fitted curve at half-maximal effect; % of control where 0% means no effect; nearly all actives have a fitted effect of over 65% in size
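Measures PINK1 amount and localization on or inside mitochondria by immunofluorescence. Stable cells get compounds at 5 concentrations for 24 hours before fixation and staining; CCCP controls included.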
ATXN2 expr inh = inhibitors of ATXN2 expression; 360,000 compounds, 0.72% hits; Potency, µM (doses to about 57 µM), for inactives: at the highest dose activity change, negative = inhibition, most hits filed as inhibitors; HEK-293 ATXN2-luciferase reporter, luminescence, 24 h; also: potency is read from the fitted curve at half-maximal effect; % is scaled to controls: 0 for no effect and ±100 for the full control effect; nearly all actives have a fitted effect of over 55% in size
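ATXN2-luciferase reporter cells (luciferase flanked by upstream and downstream ATXN2 gene portions) were treated 24 h at 37 °C with compounds at up to 57 uM. SteadyGlo luminescence gave expression; GF-AFC fluorescence gave viability.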
SW480 rerep = DNA re-replication induction in SW480 cells. 340,000 compounds, 1.8% hits. SW480 DNA re-replication, Hoechst DNA content imaging, 48 h. Potency, µM (doses to about 46.1 µM), inactives show at the highest dose re-replication activation, actives largely listed as activators; also: potency is read from the fitted curve at half-maximal effect; % of control where 0% means no effect; nearly all actives have a fitted effect of over 55% in size
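250 cells/well; 23 nL cpd via pin tool; 48 hr, 37 C, 5% CO2; Hoechst 40 min; imager read of total nuclear intensity, ex 405/em 500-530 nm.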
IL1B secr inh = inflammasome signaling inhibition, IL-1 beta readout; 360,000 compounds, 4.7% hits; AID 743279; THP-1 LPS/ATP IL-1B secretion, AlphaLISA, 16 h; stronger effect = lower value; activity change, % at 57.5 µM; in the data active = activity change below about -50%; inconclusive = mostly about -30% to -49%; also: % is scaled to controls: 0 for no effect and ±100 for the full control effect
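Secreted IL-1B measured by AlphaLISA bead assay after 16 h compound exposure of THP-1 cells; compounds (final up to 57.5 uM) added 1 h before LPS (250 ng/mL) and ATP (1.25 mM) stimulation; lower signal means less secretion.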
ATXN viability = viability counter-screen for ATXN expression inhibitors; S2 cells (HEK-293 line with an ATXN2-luciferase reporter) viability, CellTiter-Fluor protease fluorescence, 24 h; Potency, µM (highest dose often 56.7 µM), hits mostly cytotoxic; 400,000 compounds, 0.49% hits; AID 651635; also: potency is read from the fitted curve at half-maximal effect; nearly all actives have a fitted effect of over 40% in size
MCF10A rerep = DNA re-replication induction in MCF 10a cells; 350,000 compounds, 2.9% hits; AID 624296; MCF 10A DNA re-replication, Hoechst nuclear intensity, 48 h; Potency, µM (series often up to 46.1 µM), for inactives: top-dose activity, positive = re-replication, most hits filed as activators; also: potency is read from the fitted curve at half-maximal effect; % of control where 0% means no effect; nearly all actives have a fitted effect of over 50% in size
* marks the source's active call; other numbers are inactive results; ! = not confirmed by another sample; [ ] = remark or other dose. A selection: hits, their analogues and other compounds. The true share with any hit is near 7.1%. Unless noted, calls follow the shape of the dose curve; as a rule, active = well fitted curve in the direction sought with a large enough effect; inconclusive = small, poorly fitted or top-dose-only effect, or another doubt; inactive = no such curve, though single readings can be large; an effect the other way counts as inactive or inconclusive.

`COC(=O)C1=C(c2cccc(OCc3ccccc3)c2)C[C@@H]2CC[C@H]1N2C(=O)NCCOc1ccccc1` gave PINK1 expr mod -1%, ATXN2 expr inh inconclusive, SW480 rerep -33%, IL1B secr inh -14, ATXN viability inactive and MCF10A rerep 13µM*.
O=C(C(=C1N(Cc2ccc(Cl)nc2)CCN1Cc1ccc(Cl)nc1)[N+](=O)[O-])C(Cl)Cl was read as PINK1 expr mod 4%, SW480 rerep 20%, IL1B secr inh -71*, ATXN viability inconclusive and MCF10A rerep inconclusive.
Screening CC(=O)N(C1=NCCCS1)c1ccccc1Cl returned PINK1 expr mod 1%, ATXN2 expr inh -21%, SW480 rerep -14%, IL1B secr inh 8, ATXN viability inactive and MCF10A rerep 0.58µM*.
For CO[C@H]1CCC(O[C@H]2C[C@H]([C@]3(C)CC[C@]4(C[C@H](O)[C@@H](C)[C@@H]([C@@H](C)C=C(C)C(=O)[C@H](C)C[C@H](C)C(=O)O)O4)O3)O[C@]3(O[C@@H]([C@H]4O[C@@](O)(CO)[C@H](C)C[C@H]4C)C[C@H]3C)[C@H]2C)O[C@H]1C (stereo not given in full) the results were ATXN2 expr inh 3.1µM*.
For Nc1c(Cl)c(Cl)c(Cl)c(Cl)c1Cl the results were ATXN2 expr inh -8%[116 µM] and ATXN viability inactive.
Screening COc1ccc(C2CC(=O)Oc3c2c(=O)oc2ccccc32)c(OC)c1OC (stereo not given) returned PINK1 expr mod 1%, ATXN2 expr inh 4% and ATXN viability inactive.
CN1CC(C(=O)c2cccc(C(F)(F)F)c2)C(c2ccc(Cl)cc2)C1 (stereo not given) was read as PINK1 expr mod 8%, ATXN2 expr inh -14%, SW480 rerep 12%, IL1B secr inh -83*, ATXN viability inactive and MCF10A rerep 18%.
Screening COc1ccc(S(=O)(=O)Nc2ccc3c(c2)CC(=O)N([C@@H](C)CO)C[C@H](C)[C@@H](CN(C)S(=O)(=O)c2ccc(F)cc2)O3)cc1 returned PINK1 expr mod 2%, ATXN2 expr inh 0%, SW480 rerep inconclusive, IL1B secr inh -12, ATXN viability inactive and MCF10A rerep -2%.
For CN1CCN(c2ccc([N+](=O)[O-])c3no[n+]([O-])c23)CC1 the results were PINK1 expr mod 8%, ATXN2 expr inh 2.4µM*!, SW480 rerep inconclusive, IL1B secr inh -101* and MCF10A rerep 2.3µM*.
Screening Oc1cc(Cl)cc(Cl)c1Cl returned PINK1 expr mod inconclusive, ATXN2 expr inh -10%, SW480 rerep -39%, IL1B secr inh -12, ATXN viability inactive and MCF10A rerep inconclusive.
Screening CN(C)N=O returned PINK1 expr mod -1%, ATXN2 expr inh -4%, SW480 rerep 15%, IL1B secr inh 11, ATXN viability inactive and MCF10A rerep -3%.
`CC1(C)c2[nH]c3ccccc3c2C[C@H]2C(=O)N(Cc3ccccc3F)C(=O)N21` gave PINK1 expr mod 23%, ATXN2 expr inh inconclusive, SW480 rerep inconclusive, ATXN viability inactive and MCF10A rerep inconclusive.
Screening CCN1CCN(CC(c2ccccc2)c2ccccc2)CC1 returned PINK1 expr mod -2%, ATXN2 expr inh 5%, SW480 rerep -33%, IL1B secr inh -13, ATXN viability inactive and MCF10A rerep inconclusive.
Screening C[C@H]1CC[C@@]2(NC1)O[C@@H]1C[C@H]3[C@@H]4CC[C@@H]5C[C@@H](O)CC[C@@]5(C)[C@@H]4CC[C@]3(C)[C@@H]1[C@@H]2C returned ATXN viability inactive.
